# Measurements taken from PubChem BioAssay (NCATS).
# Where “and” joins values, the source holds several entries; their conditions need not be identical. Equal values may be shown once. Records with an inconclusive call do not appear. Calls of active or inactive are those of the source. The call rests on the fitted dose curve; in most records, active means well fitted curve in the direction sought with a large enough effect; inconclusive means small, poorly fitted or top-dose-only effect, or another doubt; inactive means no such curve, though single readings can be large; an effect the other way counts as inactive or inconclusive.
# How the values were obtained:
# [1] = molecular target: Calcium and integrin-binding protein 1 (Homo sapiens) (UniProt Q99828); experiment: Primary qHTS for Identification of Calcium Integrin Binding Protein 1 (CIB1) Competitor (AID 1508620);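 further: GST tagged CIB1 binding a fluorescein labelled alphaIIb integrin peptide tracer; top concentration of the series differs between compounds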
# Calcium and integrin-binding protein 1 (Homo sapiens), sequence (Q99828 whole entry, looked up): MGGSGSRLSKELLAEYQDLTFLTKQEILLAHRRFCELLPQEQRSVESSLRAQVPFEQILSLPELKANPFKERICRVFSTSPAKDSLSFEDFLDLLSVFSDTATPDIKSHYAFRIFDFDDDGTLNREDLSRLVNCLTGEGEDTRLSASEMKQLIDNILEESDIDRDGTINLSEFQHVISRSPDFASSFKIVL
# Procedure, shortened: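 CIB1-GST (1 uM final) and compound incubated 15 min at room temperature before adding FITC-alphaIIb peptide tracer (100 nM final). Competition for binding read by fluorescence polarization (ex 480, em 540) after another 15 min at room temperature.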
# [2] = Primary qHTS for inhibitors of nuclear receptor binding SET domain protein 2 (NSD2) in an isogenic RCH-ACV NSD2 p.E1099K mutant (9B) (AID 1645876); further: nearly all actives have a fitted effect of over 70% in size; further: potency means the concentration at half of the fitted maximal effect
# [3] = Primary qHTS for inhibitors of nuclear receptor binding SET domain protein 2 (NSD2) in an RCH-ACV wild type WT cells (2C) (AID 1645877); further: nearly all actives have a fitted effect of over 70% in size; further: potency means the concentration at half of the fitted maximal effect
SMILES,Potency [1],Potency [2],Potency [3]
COc1ccc([C@H]2OC[C@H]3O[C@@H](O[C@H]4[C@@H]2NC[C@@H]4O)[C@H](O)[C@H]3O)cc1,inactive,0.8 µM (active),1.27 µM (active)
C/C=C(/C)C(=O)O[C@H]1C=C(CO)C(=O)[C@H](OC(=O)/C(C)=C/CO)[C@H]1C(C)C,inactive,1.79 µM (active),1.79 µM (active)
C=C1C(=O)OC2/C=C(/C)C3=CC(=O)C(C)(CC(OC(=O)/C(C)=C/COC(C)=O)C12)O3 (stereo not drawn),inactive,1.12 µM (active),0.399 µM (active)
CC(=O)OC1CC(C)C2(CCC3(CC(=O)OC3O)O2)C2(C)CCCC(C)(C)C12 (stereo not drawn),inactive,inactive,inactive
C=C1C(=O)O[C@@H]2[C@H]1CC[C@H](C)C(CCC(=O)O)C2(C)O (stereo partly drawn),inactive,18.3 µM (active),12.9 µM (active)
COC(=O)C[C@H]1[C@]2(C)C3=C(C)[C@H](c4ccoc4)C[C@H]3O[C@@H]2[C@H](O)C2[C@](C)(C(=O)OC)C=CC(=O)[C@@]21C (stereo partly drawn),inactive,inactive,inactive
N#Cc1ccnc(Nc2cc(C3CCN(C4COC4)CC3)cc(N3CCC(F)(F)C3)n2)c1,inactive,2.91 µM (active) and 934 nM (active),2.59 µM (active) and 525 nM (active)
CCCSc1nc(N[C@@H]2C[C@H]2c2ccc(F)c(F)c2)c2nnn([C@@H]3C[C@H](OCCO)[C@@H](O)[C@H]3O)c2n1,inactive,25.8 µM (active),18.3 µM (active)
C[C@H](Oc1cc(-c2cnn(C3CCNCC3)c2)cnc1N)c1c(Cl)ccc(F)c1Cl,inactive,11.5 µM (active),12.9 µM (active)
NC(=O)c1cnc(N[C@@H]2CCCC[C@@H]2N)nc1Nc1cccc(-n2nccn2)c1,inactive,1.32 µM (active),1.32 µM (active)
C=C1C(=O)OC2CC(C)C(CCC(C)=O)=CCC12 (stereo not drawn),inactive,18.3 µM (active),12.9 µM (active)
C/C1=C\CCC2=CC(OC2=O)C(C)(C)/C=C/C1=O (stereo not drawn),inactive,6.49 µM (active),2.9 µM (active)
CCc1c[nH]c2ncnc(N3CC[C@](N)(CNC(=O)c4ccc(F)cc4F)C3)c12,inactive,1.63 µM (active),3.65 µM (active)
Cc1nnc(C[C@@H]2C=C(c3ccc(Cl)cc3)c3ccccc3-n3c(C)nnc32)o1,inactive,0.332 µM (active),0.296 µM (active)
Cc1ccc(-c2ncccn2)c(C(=O)N2C[C@H](COc3ccc(F)cn3)CC[C@H]2C)c1,inactive,inactive,inactive
C/C=C(\C)[C@@H]1C(C)=C[C@@H]2[C@H]([C@@H]1/C=C/C=C/C(=O)O)[C@@H](C)CC[C@@H]2O,inactive,5.05 µM (active),4.01 µM (active)
C=C1C(=O)O[C@H]2/C=C(/C)[C@@H](OC(C)=O)C/C=C(\C)C[C@@H](OC(=O)/C(=C/C)COC(=O)/C(=C/C)CO)[C@@H]12,inactive,1.78 µM (active),1.12 µM (active)
C=C(C)C1CC(O)C(C)C12CC(O)C1(C)OC1C2O (stereo not drawn),inactive,4.59 µM (active),3.25 µM (active)
CC(C)C[C@H](C(=O)O)c1cc(-c2ccc(C(F)(F)F)cc2)cc(-c2ccc(C(F)(F)F)cc2)c1,inactive,9.16 µM (active),11.5 µM (active)
CC(C)(C)[C@H](NC(=O)c1ccc(N)c(Cl)c1)C(=O)N1CCC[C@H]1C(=O)N[C@H](C#N)CC(=O)O,inactive,inactive,inactive
CCCCCCCCn1cc(CN(CC)CC)c2cc(-c3cnc(N)nc3)ccc21,inactive,4.09 µM (active),3.25 µM (active)
O=C(Nc1nc2cc(C(F)(F)F)cc(NC3CC3)n2n1)c1cccnc1,inactive,2.3 µM (active),1.83 µM (active)
COc1cc(CCO)ccc1O[C@@H]1O[C@H](CO)[C@@H](O)[C@H](O)[C@H]1O,inactive,inactive,inactive
C=C1C(=O)OC2/C=C(\CO)CC/C=C(\C=O)C(O)C(OC(=O)C(C)CC)C12 (stereo not drawn),inactive,5.67 µM (active),2.01 µM (active)
C=C(C)C(=O)O[C@H]1/C(C=O)=C\CC/C(CO)=C/[C@H]2OC(=O)C(=C)[C@@H]2[C@@H]1OC,inactive,11.3 µM (active),2.53 µM (active)
C=C1C(=O)O[C@@H]2[C@H]1CC(=O)[C@H](C)[C@@](O)(C(=O)/C=C/C)[C@H]2OC(=O)C(C)CC (stereo partly drawn),inactive,1.27 µM (active),0.45 µM (active)
